The source of these data is PubChem BioAssay (NCI).

The panel holds about 79,000 compounds, 15% with a hit somewhere; the sample as a whole holds those more often. A number with no mark means an inactive call. Activity calls are given as the source filed them. Rule as the data show it: active = growth inhibition above about 70%; inactive = the rest.

The nature of assay [1]: NCI Yeast Anticancer Drug Screen. Data for the rad50 strain (AID 155).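 Also: 0% = growth of vehicle-only cultures of the same strain.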 As to conditions: S. cerevisiae rad50 strain growth inhibition; at 50.0 µM; hits give high values. The procedure, abridged:
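Compounds were tested on a yeast strain with an engineered DNA damage repair alteration; the reported value is growth inhibition normalised to vehicle treatment.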

Assay [2] in a line: NCI Yeast Anticancer Drug Screen. Data for the mec2-1 strain (AID 157). The note with it: S. cerevisiae mec2-1 strain, at 50.0 µM, hits give high values. The procedure, abridged:
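Readout is yeast growth inhibition, normalised to vehicle-treated controls, in the mec2-1 strain exposed to compound.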

The nature of assay [3]: NCI Yeast Anticancer Drug Screen. Data for the sgs1 mgt1 strain (AID 161).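 Also: 0% = growth of cultures given vehicle only.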 As to conditions: S. cerevisiae sgs1 mgt1 strain, at 50.0 µM, hits give high values. The procedure, abridged:
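Percent growth inhibition was derived by comparing compound-exposed mutant yeast with vehicle-exposed cultures. The strain carries alterations in DNA damage repair.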

Assay [4] in a line: NCI Yeast Anticancer Drug Screen. Data for the cln2 rad14 strain (AID 165).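 Also: 0% = growth equal to vehicle treated cultures.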 The note with it: S. cerevisiae cln2 rad14 strain, at 50.0 µM, hits give high values. The procedure, abridged:
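Relative to vehicle controls, growth inhibition of compound-treated cln2 rad14 yeast was recorded.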

Assay [5] can be described thus: NCI Yeast Anticancer Drug Screen. Data for the bub3 strain (AID 167). As to conditions: S. cerevisiae bub3 mutant strain, at 50.0 µM, hits give high values. The procedure, abridged: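 Growth of a checkpoint-deficient yeast mutant is measured after compound exposure. Values represent inhibition relative to vehicle.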
The nature of assay [6]: NCI Yeast Anticancer Drug Screen. Data for the mlh1 rad18 strain (AID 175). As to conditions: S. cerevisiae mlh1 rad18 strain growth inhibition; at 50.0 µM; hits give high values. The procedure, abridged:
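Test agents were incubated with a yeast strain of defined genotype (DNA damage repair defect). Inhibition of growth was derived by comparison with vehicle-exposed cultures.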

With `COC(=O)Nc1cn2nc(C)sc2n1`, the growth inhibition is -17.4% in assay [1]; 11.4% in assay [2]; -10.1% in assay [3]; -16.1% in assay [4]; 2.6% in assay [5]; -6.95% in assay [6].
For `C[N+]1(C)CCCC(O)(C(=O)c2ccccc2)C1` (stereo not drawn), the growth inhibition is -5.2% in assay [1]; -10.3% in assay [2]; -14.3% in assay [3]; 6.6% in assay [4]; -2.4% in assay [5]; 17.1% in assay [6].
Consider `O=C1C=C(N2CCCC2)CC1`, for which the growth inhibition in assay [1] is 18.2%; in assay [2], 3.1%; in assay [3] it was -0.2%; in assay [4] it was -43%; in assay [5], -17.1%; in assay [6] it was 6.25%.
In the case of `O=S(=O)(c1ccc(Nc2nnc(-c3ccccc3)s2)cc1)N1CCCCC1`, the growth inhibition in assay [1] is -4%; in assay [2], 12.8%; in assay [3] it was 42.3%; in assay [4] it was -23.1%; in assay [5], 40.9%; in assay [6], 5.65%.
For `CCCCC(c1nc2c(c3c1CCCC3)CCCC2)C(O)(C(F)(F)F)C(F)(F)F` (stereo not drawn), the growth inhibition in assay [1] is 13.1%; in assay [2] it was 7%; in assay [3], 10.2%; in assay [4], -4.15%; in assay [5], -2.1%; in assay [6], 16.4%.
Consider `Nc1ccc2cc3ccccc3cc2c1`, for which the growth inhibition in assay [1] was 12.6%; in assay [2], -20.6%; in assay [3] it was 1.95%; in assay [4], -18%; in assay [5], 7.35%; in assay [6], 25%.
Consider `CC(C)(C)OC(=O)CC(NC(=O)OC(C)(C)C)C(=O)N[C@@H]1CCCC[C@H]1C(=O)OCc1ccccc1` (stereo partly drawn), for which the growth inhibition in assay [1] was 8.3%; in assay [2], 15.2%; in assay [3], 9.55%; in assay [4] it was 8.35%; in assay [5], 14.7%; in assay [6] it was 23.1%.
Take `CCN(CC)CCN(C(=O)c1ccc(F)cc1)c1ccccc1N`: the growth inhibition was -13.2% in assay [1]; -34.1% in assay [2]; -23.6% in assay [3]; -11.9% in assay [4]; 3.85% in assay [5]; -23.6% in assay [6].
On to `CCCCCCCCCCCC(=O)N(CCCCCCCCCCC(=O)O)CC(O)C(O)C(OC1OC(CO)C(O)C(O)C1O)C(O)CO` (stereo not drawn), for which the growth inhibition in assay [1] was 65.3%; in assay [2] it was 12.8%; in assay [3], 85.8% (active); in assay [4] it was 32.2%; in assay [5], 86.3% (active); in assay [6] it was 20.3%.
On to `CC(C)(C)OC(=O)C1=C2C=C(O)C=CC2(C)N(Cc2ccccc2)C1=N` (stereo not drawn), for which the growth inhibition was -23.9% in assay [1]; -55.5% in assay [2]; -36% in assay [3]; -36.2% in assay [4]; -24.6% in assay [5]; -50.2% in assay [6].
Consider `CCc1ccccc1OCc1ccccc1`, for which the growth inhibition in assay [1] was 18.4%; in assay [2] it was 11.8%; in assay [3], 14.2%; in assay [4], 6.9%; in assay [5], 1%; in assay [6], 1.75%.
In the case of `[N-]=[N+]=Nc1ccccc1C(=O)NC(=O)Nc1ccccc1`, the growth inhibition was -14.1% in assay [1]; 1.95% in assay [2]; 5.5% in assay [3]; -19.2% in assay [4]; 2.45% in assay [5]; -2.1% in assay [6].
Regarding `CCC(O)CNCc1ccnc2ccc(OC)cc12` (stereo not drawn), the growth inhibition in assay [1] is 3.3%; in assay [2], 2.9%; in assay [3], 0.45%; in assay [4] it was -45.4%; in assay [5] it was -4.1%; in assay [6], -12.1%.
For `O=C(Nc1ccc([N+](=O)[O-])cc1)c1ccc(Cl)cc1`, the growth inhibition is -4.7% in assay [1]; 7.75% in assay [2]; -1.35% in assay [3]; -50.5% in assay [4]; 5.15% in assay [5]; -36.5% in assay [6].
For `CC1N(N2C(=O)CS(=O)(=O)C2C)C(=O)CS1(=O)=O` (stereo not drawn), the growth inhibition in assay [1] is 11.2%; in assay [2], -3.95%; in assay [3], 25.3%; in assay [4], 15.1%; in assay [5] it was 1.35%; in assay [6], 37%.
With `CC(=O)N=C1CSc2ccccc2N1C`, the growth inhibition is -1.15% in assay [1]; -7.2% in assay [2]; -7.9% in assay [3]; -40.4% in assay [4]; -15.5% in assay [5]; -8.9% in assay [6].
Consider `O=[N+]([O-])c1c(Cl)cc(Cl)c([N+](=O)[O-])c1-c1ccccc1`, for which the growth inhibition was -17.1% in assay [1]; 9.1% in assay [2]; -14.3% in assay [3]; 7.75% in assay [4]; 14.2% in assay [5]; -31.7% in assay [6].
As to `SCCCCN1CCCCC1`, the growth inhibition was -17.2% in assay [1]; -14.3% in assay [2]; 5.4% in assay [3]; -12.2% in assay [4]; -4.45% in assay [5]; -9.9% in assay [6].
For the compound `CS(=O)(=O)OCCCCOS(=O)(=O)CF`, the growth inhibition was -36.9% in assay [1]; -35% in assay [2]; -31.4% in assay [3]; -14.2% in assay [4]; -8.7% in assay [5]; -20% in assay [6].
Regarding `BrCCCCCCCCCBr`, the growth inhibition is 9.75% in assay [1]; -3.35% in assay [2]; 1.05% in assay [3]; 12.9% in assay [4]; -16.6% in assay [5]; 29.1% in assay [6].
Consider `CC1(C)CC(=O)C(C(c2ccccc2)C2C(=O)CC(C)(C)CC2=O)C(=O)C1`, for which the growth inhibition in assay [1] was 4%; in assay [2], -8.9%; in assay [3], 1.8%; in assay [4], 2.6%; in assay [5], 6.5%; in assay [6], 7%.
For the compound `N=S(c1ccccc1)c1ccccc1[N+](=O)[O-]` (stereo not drawn), the growth inhibition in assay [1] is 16.2%; in assay [2] it was -6.65%; in assay [3] it was 18.6%; in assay [4], 11.8%; in assay [5], 4.35%; in assay [6], -3.45%.
`COc1nc2c(c(O)c(C)c(=O)n2OC2OC(COC(C)=O)C(OC(C)=O)C(OC(C)=O)C2OC(C)=O)c(=O)n1C` (stereo not drawn): the growth inhibition was -2.1% in assay [1]; -15.8% in assay [2]; 7.95% in assay [3]; -7.75% in assay [4]; 0.45% in assay [5]; 2.3% in assay [6].
With `NC(=S)c1cc[n+]([O-])cc1`, the growth inhibition was 8.65% in assay [1]; 2.55% in assay [2]; 5.4% in assay [3]; -11.2% in assay [4]; -7.2% in assay [5]; -3.8% in assay [6].
For the compound `C[N+](C)(C)CCCCCc1c2nc(c(CCCCC[N+](C)(C)C)c3ccc([nH]3)c(CCCCC[N+](C)(C)C)c3ccc([nH]3)c(CCCCC[N+](C)(C)C)c3nc1C=C3)C=C2`, the growth inhibition is 19.6% in assay [1]; 3.85% in assay [2]; 10% in assay [3]; 3.8% in assay [4]; 26.4% in assay [5]; 85.2% (active) in assay [6].
Regarding `CNC(=S)NNc1ncnc2c1ncn2-c1ccc(C)cc1`, the growth inhibition in assay [1] was -30.4%; in assay [2], 6.3%; in assay [3], 5.45%; in assay [4], 29.7%; in assay [5], 11.4%; in assay [6], 4.25%.
As to `Cc1ccc(-c2cc(C(=O)NN)c(C#N)c(=O)[nH]2)cc1`, the growth inhibition in assay [1] was 11.4%; in assay [2] it was 0.55%; in assay [3], -0.85%; in assay [4], 15.1%; in assay [5] it was -13.2%; in assay [6] it was 26.1%.
In the case of `CN1CNC(=O)c2n[nH]nc21`, the growth inhibition in assay [1] is -1.25%; in assay [2], 34.5%; in assay [3], -4.15%; in assay [4], -21%; in assay [5] it was 13.1%; in assay [6] it was -2.7%.
Turning to `CN1CCCCC1CCO` (stereo not drawn), the growth inhibition in assay [1] is -1.4%; in assay [2], 6.7%; in assay [3], -11.2%; in assay [4], 15.9%; in assay [5] it was 3.25%; in assay [6], 14.1%.
Consider `CN(C)S(=O)(=O)C(C(=O)Nc1ccccc1)c1ccccc1` (stereo not drawn), for which the growth inhibition in assay [1] was -1.15%; in assay [2] it was 13.8%; in assay [3], 3%; in assay [4], -34.7%; in assay [5], -5.95%; in assay [6] it was -10.5%.
On to `Cc1cn(C2CC(O)C(CO)O2)c(=O)nc1NCC12CC3CC(CC(C3)C1)C2` (stereo not drawn), for which the growth inhibition in assay [1] was -1.7%; in assay [2] it was 11.8%; in assay [3], -1.1%; in assay [4] it was -1.1%; in assay [5], -0.8%; in assay [6] it was -2.25%.
For `CC(=O)/C=C/N(C)c1ccc(O)cc1`, the growth inhibition is 40.6% in assay [1]; 2.3% in assay [2]; -6.45% in assay [3]; 9.3% in assay [4]; 5.55% in assay [5]; -26.2% in assay [6].
`O=c1nc2n(cc1F)C1OC(CCl)C(O)C1O2` (stereo not drawn): the growth inhibition in assay [1] was 8.55%; in assay [2], -8%; in assay [3], 15.7%; in assay [4] it was 1.05%; in assay [5] it was 6.9%; in assay [6], 2.2%.
Regarding `N#C/C(=C\c1ccccn1)c1ccc(Cl)cc1`, the growth inhibition is 3.15% in assay [1]; 1.1% in assay [2]; 11.5% in assay [3]; -17.4% in assay [4]; 17.3% in assay [5]; 53.7% in assay [6].
As to `CC1=C(C(=O)NNC(=O)c2ccccc2O)CC(C(=O)NNC(=O)c2ccccc2O)=C(C)N1`, the growth inhibition in assay [1] is 45.5%; in assay [2], 40.5%; in assay [3], 10.5%; in assay [4], 17.2%; in assay [5], 64.2%; in assay [6] it was 32.4%.
Turning to `CCOC(=O)c1nc2c(C)nc(N)nc2[nH]c1=O`, the growth inhibition in assay [1] is -0.35%; in assay [2] it was -1.2%; in assay [3] it was -12%; in assay [4], -32.1%; in assay [5], -5.6%; in assay [6], -3.1%.
In the case of `O=NC1C(Cl)C2CC1C1COCC21` (stereo not drawn), the growth inhibition is -16% in assay [1]; -9.55% in assay [2]; -9.05% in assay [3]; -30.1% in assay [4]; 1% in assay [5]; -7.05% in assay [6].
On to `C=CCC1(C(=O)OC)CCC/C(=N\O)C1` (stereo not drawn), for which the growth inhibition was 7.5% in assay [1]; -17.8% in assay [2]; -19.4% in assay [3]; 4.1% in assay [4]; -26.9% in assay [5]; -3.45% in assay [6].
